PME-1 inh: PME-1 (human) inhibition | Q9Y570 | inhibition, % at 5.9 µM | hit rate 0.53% among 320,000 | AID 2130 | recombinant PME-1, FP-Rh probe fluorescence polarization;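 active = inhibition above the campaign mean of all compounds plus 3 SD, cut at about 26% in these data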;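 note: competitive labeling of PME-1 active site by serine hydrolase directed probe; inhibitors block probe labeling so polarization falls and inhibition rises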
Target sequence (Q9Y570 whole entry, looked up): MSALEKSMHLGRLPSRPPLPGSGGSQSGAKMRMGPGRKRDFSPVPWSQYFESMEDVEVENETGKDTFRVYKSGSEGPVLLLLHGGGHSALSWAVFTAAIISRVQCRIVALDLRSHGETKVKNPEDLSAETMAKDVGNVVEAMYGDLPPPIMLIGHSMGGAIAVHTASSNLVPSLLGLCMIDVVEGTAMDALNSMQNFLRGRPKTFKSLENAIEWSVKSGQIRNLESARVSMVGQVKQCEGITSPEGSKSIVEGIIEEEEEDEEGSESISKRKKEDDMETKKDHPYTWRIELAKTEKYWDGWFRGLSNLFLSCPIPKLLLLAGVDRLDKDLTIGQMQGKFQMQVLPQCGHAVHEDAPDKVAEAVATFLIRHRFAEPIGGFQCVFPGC
pPAFAH inh: inhibitors of human plasma PAF acetylhydrolase (pPAFAH) | Q13093 | recombinant pPAFAH, FP-rhodamine probe fluorescence polarization | inhibition, % at 3.39 µM | hit rate 1.5% among 330,000;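 active = inhibition above the mean inhibition across the screen plus 3 SD, cut at about 25% in these data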;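 note: inhibitors block binding of the rhodamine activity-based probe so polarization drops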
PAD4 inh: blocks human protein arginine deiminase 4. Q9UM07. recombinant PAD4, RCA probe fluorescence polarization. inhibition, % at 6.36 µM. hit rate 0.41% among 330,000;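 active = percent inhibition above a cutoff equal to the mean of all tested compounds plus 3 SD, cut at about 15% in these data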
Fam108B counter: Fam108B inhibition, counter-screen for RBBP9 inhibitors; recombinant Fam108B, FP-Rh probe fluorescence polarization; inhibition, % at 9.51 µM; hit rate 0.33% among 300,000; AID 1947;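 active = inhibition above the screen mean inhibition plus 3 SD, computed separately per campaign, cut at about 18% in these data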;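 note: inhibitors lower polarization as less probe binds the enzyme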
GSTO1 inh: GSTO1 inhibition, counter-screen for RBBP9 inhibitors | P78417 | recombinant GSTO1, activity-based probe fluorescence polarization | inhibition, % at 5.96 µM | hit rate 1.1% among 300,000;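 active = inhibition above the campaign mean inhibition plus 3 SD, cut at about 35% in these data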
Target sequence (P78417 whole entry, looked up): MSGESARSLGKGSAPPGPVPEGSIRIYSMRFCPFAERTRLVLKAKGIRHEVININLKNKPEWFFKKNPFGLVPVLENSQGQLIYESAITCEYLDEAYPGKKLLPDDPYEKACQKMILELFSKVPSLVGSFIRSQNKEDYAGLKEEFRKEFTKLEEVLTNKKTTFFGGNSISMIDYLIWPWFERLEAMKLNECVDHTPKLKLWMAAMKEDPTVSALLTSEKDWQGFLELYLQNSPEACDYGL
GSTO1 confirm: GSTO1 (human) inhibition, confirmation. shares compounds with GSTO1 inh. recombinant GSTO1, probe fluorescence polarization. inhibition, % at 5.96 µM. hit rate 54% among 2,400. AID 2176;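 active = inhibition above the primary screen's cutoff, its mean inhibition plus 3 SD, cut at about 35% in these data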;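 note: loss of polarization as inhibitors block binding of rhodamine sulfonate ester activity probe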
GSTO1 recomb ABPP: GSTO1 (human) inhibition by gel ABPP | hit rate 30% among 130 | inhibition, % at 1 µM | AID 463110 | recombinant GSTO1, gel ABPP SE-Rh probe fluorescence | shares compounds with GSTO1 inh;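 active = inhibition of the enzyme GSTO1 above about 75%, limit read from the data; inactive = inhibition below that limit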
A number is an active result; – = inactive; · = no result shown. Sampled rows, rich in hits. Any-hit rate of the full collection: about 2.3%.

SMILES	PME-1 inh	pPAFAH inh	PAD4 inh	Fam108B counter	GSTO1 inh	GSTO1 confirm	others
CC1CCN(c2cc(N3CCOCC3)c([N+](=O)[O-])cc2F)CC1	–	–	–	–	–	·
O=[N+]([O-])c1ccc(O)c(C=Nc2ccc3oc(Cc4ccc(Cl)cc4)nc3c2)c1	–	46	–	–	41	–
COC1=CC(=O)CC(C)C12Oc1cc(OC)cc(OC)c1C2=O (stereo unspecified)	–	–	–	–	47	–
COc1ccccc1C1=Nn2c(COc3ccccc3)nnc2SC1	–	–	–	–	–	·
CCC(C)NC(=O)c1cn(-c2cccc(OC)c2)c(=O)c2ccccc12 (stereo unspecified)	–	–	–	–	–	·
O=C(c1cnn2c(-c3ccccc3)cc(-c3ccccc3)nc12)N1CCN(Cc2ccccc2)CC1	–	–	–	–	–	·
Cc1ccccc1NC(=O)Cc1nc(CCl)cs1	–	–	–	–	93	95	GSTO1 recomb ABPP=–
CC(NC(=O)C1CC1)C(c1cccs1)N1CCOCC1 (stereo unspecified)	–	–	–	–	85	–
O=C(NN1C(=O)c2ccccc2NC1c1ccc([N+](=O)[O-])o1)c1ccccc1 (stereo unspecified)	–	–	–	–	44	–
CCOC(=O)c1c(/N=C/c2cccc([N+](=O)[O-])c2O)sc(C)c1C	–	–	–	–	–	·
COc1ccc(C(CC(=O)c2ccc(O)cc2)S(=O)(=O)c2ccc(C)cc2)cc1 (stereo unspecified)	–	–	–	–	40	–
CCOC(=O)C(=O)Nc1cc(C)nn1-c1nc2ccccc2[nH]1	–	–	–	–	45.4	–
O=C(CCl)N1N=C(c2ccco2)CC1c1ccco1 (stereo unspecified)	–	–	–	–	90	97
Nc1ccc(C(=O)N/N=C\c2ccc(OC(=O)c3ccccc3Cl)cc2)cc1	–	–	–	–	–	·
Brc1ccc(-c2csc3ncnc(-n4nnc5ccccc54)c23)cc1	–	–	–	–	–	·
CCN1CCN(C2=C(NS(=O)(=O)c3ccc(C)cc3)C(=O)c3ccccc3C2=O)CC1	–	–	–	–	–	·
O=C(Nc1nc(-c2ccccn2)cs1)c1cc2ccccc2o1	–	–	–	–	48	39
O=C(COCc1cc(-c2ccc3c(c2)OCO3)on1)N1CCN(c2ccccc2)CC1	–	–	–	–	–	·
CCN(CC)c1ccc(C(=O)O)cc1	–	–	–	–	–	·
Cc1nc(C)c(C(=O)OCC(=O)NCc2ccccc2)s1	–	–	–	·	·	·
COC(=O)c1ccc(CC(=O)c2c(C)cc(O)cc2O)o1	–	34.1	–	–	43.2	–
COc1ccc(/C=C2/C(=O)N(c3ccccc3)N=C2C)cc1Br	–	–	43	–	58	–
C=CCOc1ccccc1CN(C(=O)CCl)c1ccc2c(c1)OCO2	–	–	–	–	95.2	86.0	GSTO1 recomb ABPP=75.0
Oc1cccc(/C=N/Nc2cc(N3CCOCC3)nc(N3CCOCC3)n2)c1	–	–	–	–	–	·
O=c1[nH]c2ccccc2cc1-c1noc(-c2cccnc2)n1	–	–	–	–	–	·
SMILES	PME-1 inh	pPAFAH inh	PAD4 inh	Fam108B counter	GSTO1 inh	GSTO1 confirm	others
CC1=C(CC(=O)c2ccc(Cl)cc2)C(=O)c2ccccc2C1=O	–	28.1	–	–	44.5	–
O=C(CCN1C(=O)C2C3C=CC(C4CC34)C2C1=O)Nc1ccc(Cl)cc1O (stereo unspecified)	–	–	–	–	–	·
Cc1ccc(NC(=O)c2sc(Cl)nc2C)c(C)c1	–	–	–	–	–	·
Nc1c(C(=O)NCc2ccco2)c2nc3ccccc3nc2n1CCc1ccc(F)cc1	–	–	37	–	75	58
COc1ccc(S(=O)(=O)N2CCCCCC2)cc1NC(=O)CN1C(=O)NC(C)(c2ccc(C)cc2)C1=O (stereo unspecified)	–	–	–	–	–	·
CCOc1ccccc1/C=C(\C#N)C1=CCCC1	–	–	–	–	–	·
CCS(=O)(=O)N1CCC(C(=O)Nc2ccccc2OC)CC1	–	–	–	–	–	·
Cc1occc1C(=O)NNC1=CC(=O)CC(C)(C)C1	–	–	–	–	–	·
O=C(c1cc(N2C(=O)C3C4CCC(C4)C3C2=O)ccc1Cl)N1CCN(c2ccccc2F)CC1 (stereo unspecified)	–	–	–	–	–	·
Cc1ccccc1N=Cc1cccc(O)c1O	–	32	–	–	70	–
Cc1ccc(Nc2nc(-c3sc(NC(=O)c4cccc(Cl)c4)nc3C)cs2)cc1	–	–	–	–	–	·
COc1ccc(CCN2C(=O)NC(NS(=O)(=O)c3ccccc3)(C(F)(F)F)C2=O)cc1OC (stereo unspecified)	–	–	–	–	–	·
Cc1cc(OC(C)C(=O)NCC2CCC(C(=O)O)CC2)c2c(C)cc(=O)oc2c1 (stereo unspecified)	–	–	–	–	–	·
CCOC(=O)[C@H]1[C@H]2COc3ccccc3[C@@H]2N2C(=O)CN(Cc3ccc(C)cc3)C(=O)[C@@]12C	·	–	–	·	·	·
O=S(=O)(c1ccc(Cl)cc1)N1CCC2(CC1)CO2	–	–	–	–	96.5	105.5	GSTO1 recomb ABPP=–
COc1cccc(-c2nc(CCl)cs2)c1OC	–	–	–	–	60.9	99.4	GSTO1 recomb ABPP=–
CCCCNC(=O)Oc1cc(CCl)on1	–	–	–	–	83	91	GSTO1 recomb ABPP=–
C/C(CC(=O)NC1CCCC1)=N\NC(=O)Cc1csc(N)n1	–	–	–	–	–	·
O=C(Nc1ccccc1)c1cn(CCBr)cn1	–	–	–	–	61.7	73.0
Cc1ccc(C(=O)OCn2ncc(Cl)c(Cl)c2=O)cc1	–	–	19.7	–	45.2	45.8
Cc1cccc(CN2CCN(C(=O)CCl)CC2)c1	–	–	–	–	96.2	99.0	GSTO1 recomb ABPP=–
COc1cc2c(cc1OC)C(c1ccc(Br)cc1)NCC2 (stereo unspecified)	–	–	–	–	–	·
CC1=C(Nc2ccc(C(=O)O)cc2)C(=O)c2ccccc2C1=O	–	–	–	–	–	·
O=C(CCN1C(=O)/C(=C\c2ccccc2F)SC1=S)N1CCCCC1	–	–	–	–	47	–
COc1ccc(OC)c(CCNC(=O)c2ccc3c(=O)[nH]c4c(C(=O)NC(C)C)sc(=S)n4c3c2)c1	–	–	–	–	–	·
SMILES	PME-1 inh	pPAFAH inh	PAD4 inh	Fam108B counter	GSTO1 inh	GSTO1 confirm	others
COc1ccc(NS(=O)(=O)c2cccc(C(=O)NNC(=O)c3ccc(O)c(Cl)c3)c2)cc1	–	–	–	·	·	·
O=C(Nc1ccc(Cl)cn1)c1ccc(COc2ccccc2Br)o1	–	–	–	–	63	–
O=C(CCl)N1N=C(c2cccs2)CC1c1ccco1 (stereo unspecified)	–	–	–	–	92	100
CCCN1CCc2c(sc(NC(=O)Cc3ccc(F)cc3)c2C(N)=O)C1	–	–	–	–	–	·
COc1ccc(OC)c(C(=O)N2CCC(n3nccc3NC(=O)CC(C)C)CC2)c1	–	–	–	–	–	·
CCC(C)(C)n1nnnc1C(c1cc2ccc(OC)cc2[nH]c1=O)N1CCc2ccccc2C1 (stereo unspecified)	–	–	–	–	–	·
Oc1ccc(C=Nc2cccc3ccccc23)c(O)c1	–	–	–	–	38	–

Screening results as filed in PubChem BioAssay.
